According to PubChem BioAssay AID504465 (National Center for Advancing Translational Sciences (NCATS), 2011):
The whole screen tested about 2,100 compounds, of which about 210 (10%) were called active. Not shown: some 53% with an inconclusive outcome. Calls come from the whole dose curve; as a rule, active = well fitted inhibition curve with a large enough effect; inconclusive = small, poorly fitted or top-dose-only effect, or effect the other way; inactive = no such curve, though single readings can be large or run the other way. This is one part of the list.

Test: IN Cell qHTS Assay for Inhibitors of the mTORC1 Signaling Pathway in MEF (Tsc2-/-, p53-/-) Cells: Sytravon; note: nearly all actives have a fitted effect of over 60% in size
Details: phospho-rpS6 immunofluorescence, 24 h; series mostly up to 38.3 µM
Procedure, shortened: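 Tsc2-/-, p53-/- MEFs (empty-vector) treated with compound 24 h at 37 degree Celsius, then fixed and stained for phospho-rpS6 Ser235/236 (Alexa-488) plus Hoechst. Reported as % positive cells, thresholds set against 7.5 nM rapamycin and DMSO wells.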
Potency is the fitted concentration of half-maximal effect.

Potency, active:
CCOc1ccc(Nc2nc(Nc3ccc(OCC)cc3)nc(N3CCOCC3)n2)cc1 0.826 µM
COc1ccc(CC(=O)Nc2sc3c(c2C(=O)Nc2cccc(C)c2)CCCCC3)cc1 11.7 µM
CCCCN1C(=O)C(O)(CC(=O)c2ccc(CC)cc2)c2cc(Br)ccc21 (stereo unspecified) 18.5 µM
CC(C)CS(=O)(=O)c1oc(-c2ccc(F)cc2)nc1S(=O)(=O)c1ccccc1 0.656 µM
COc1ccc(CNc2oc(COc3cccc(C)c3)nc2C#N)cc1 3.69 µM
COc1ccc2nc(C)cc(Nc3ccc(Cl)c(Cl)c3)c2c1 13.1 µM
CCOC(=O)c1ccc(N2C(=O)c3n[nH]c(-c4cccs4)c3C2c2cccc(F)c2)cc1 (stereo unspecified) 13.1 µM
O=C(Cn1c(=O)c2ccccc2n(CC(=O)Nc2ccc(Cl)cc2)c1=O)NCCc1ccccc1 14.7 µM
Cc1ccc(NCc2cc3cc4c(cc3n(CC(=O)Nc3ccc(C)cc3)c2=O)OCCO4)cc1 4.65 µM
CC(C)S(=O)(=O)c1oc(-c2ccc(F)cc2)nc1S(=O)(=O)c1ccc(F)cc1 0.826 µM
O=C(Nc1cccs1)Nc1cc(C(F)(F)F)ccc1Cl 9.27 µM
CCOc1ccc(-n2nc3ccc(NC(=O)c4ccc(-c5cccc(Cl)c5)o4)cc3n2)cc1 13.1 µM
COc1ccc(C(=O)Nc2ccc3oc(-c4ccc5ccccc5c4)nc3c2)cc1Br 13.1 µM
Cc1ccc(C(=O)Nc2c(C(=O)NCc3ccc(Cl)cc3)sc3nc(C)cc(C)c23)cc1 11.7 µM

Potency, inactive:
COc1ccccc1CNS(=O)(=O)c1ccc(-c2cnc(C3CC3)o2)cc1
Cc1ccc(CNS(=O)(=O)c2cc(C(=O)Nc3cccc(C(F)(F)F)c3)ccc2F)cc1
Cc1ccc(CNC(=O)CCCCCn2c(=O)c3sccc3n(CC(=O)Nc3ccc(C)c(F)c3)c2=O)cc1
COc1ccc(OC)c(NC2=C(c3ccccc3)C(=O)c3ccccc32)c1
COC(=O)c1scc(-c2ccc(C)cc2)c1S(=O)(=O)Nc1cc(Cl)ccc1C
O=C(NCCc1ccccc1Cl)c1sc2ncccc2c1-n1cccc1
CCCCC(=O)Nc1nnc(S(=O)(=O)N2CCCCCC2)s1
CCCN1C(=O)CN(C2CCCCCC2)C(=O)C1c1ccc(OCC)c(OC)c1 (stereo unspecified)
CCCCc1ccc(NC(=O)c2ccc3c(c2)CCN3S(=O)(=O)c2ccccc2)cc1
Cc1cc(C)cc(OCC(=O)NCC(c2ccc(Cl)cc2)N2CCCCC2)c1 (stereo unspecified)
CCN(CC)c1cc(C)c2cc(NC(=O)c3ccccc3Cl)ccc2n1
COc1ccc(NC(=O)CN2C(=O)C(=O)c3ccccc32)c(OC)c1
CC1=C(C(=O)Nc2ccccc2)C(c2cccnc2)n2nc(SCc3ccccc3F)nc2N1 (stereo unspecified)
Cc1ccc(-c2cnc(NCc3ccc(C(F)(F)F)cc3)n2C)cc1
COc1ccc(Nc2c3c(nc4nncn24)CCC3)cc1OC
CC(=O)c1ccc(NC(=O)CC2Nc3cccc4cccc(c34)NC2=O)cc1 (stereo unspecified)
Cc1cccc(NS(=O)(=O)c2ccc3[nH]c4c(c3c2)CCCCCC4)c1
Cc1cccc(NC(=O)Cn2nc(-c3ccc(Cl)cc3)c3ccccc3c2=O)c1
COc1cccc(Nc2sc(C(=O)c3ccc(F)cc3)c(N)c2C(=O)NCc2ccc(C)cc2)c1
Cc1ccc(-c2nn3c(=O)cc(CN4CCN(C(=O)Nc5cc(Cl)ccc5C)CC4)nc3s2)cc1
COc1ccc(Cn2c(C(=O)O)c(CNCCc3cccs3)c3ccc(OC)cc32)cc1
COc1ccc(NC(=O)c2c(NCc3ccc(C)o3)sc3c2CCC(C)C3)c(OC)c1 (stereo unspecified)
COC(=O)c1c(-c2ccc(Cl)cc2)noc1N1CCN(c2cccc(C(F)(F)F)c2)CC1
COc1cccc(NC(=O)CSc2c3c(nc4ccccc24)CCCC3)c1
COc1cccc(CNC(=O)C2Cc3cc(S(=O)(=O)N4CCCCCC4)ccc3N2C(C)=O)c1 (stereo unspecified)
Cc1ccc(-c2nc3ccc(Cl)cn3c2Nc2ccccc2C)s1
CCCN1Cc2cccc(C(=O)Nc3ccc(OC)cc3OC)c2C1=O
CCCc1ccc(NC(=O)C2CCN(c3cnccn3)CC2)cc1
COc1ccc(Cl)cc1NC(=O)CCn1nc(C)cc1C
CC[C@@H](C)[C@@H](C(=O)Nc1ccc(C)cc1)N1Cc2ccccc2C1=O
O=C(Nc1nnc(-c2cc(Cl)ccc2Cl)o1)c1ccc2c(c1)OCCO2
CCN1CCc2c(sc(NC(=O)CSc3ccccc3)c2-c2nc3ccccc3s2)C1
CC(=O)c1ccc(N2CCN(S(=O)(=O)c3ccc(-c4coc(C)n4)cc3)CC2)cc1
Cc1ccc(NC(=O)c2c(C)oc3ccc(O)c(CN4CCCCCC4)c23)c(C)c1
Cc1ccc(N=C2NC(=O)CC(C(=O)Nc3cc(C(F)(F)F)ccc3Cl)S2)cc1 (stereo unspecified)
CCOc1ccc(OCC)c(NS(=O)(=O)c2ccc(-c3coc(C)n3)cc2)c1
CC(C)c1ccc(CNCCSc2nnnn2C)cc1
O=C(Nc1cc(Cl)cc(Cl)c1)c1ccc(F)c(S(=O)(=O)N2CCCCCC2)c1
Cc1cc(C)c2c(=O)cc(CSCC(=O)Nc3nnc(C)s3)[nH]c2c1
COc1ccc(-n2nnnc2C2CCN(S(=O)(=O)c3cc(Cl)ccc3OC)CC2)cc1
CC(C)(C)c1ccc(S(=O)(=O)NCc2ccc3c(c2)CCN3C(=O)c2ccccc2)cc1
CCN(CC)S(=O)(=O)c1ccc2c(c1)N(CC(=O)NCCCN1CCN(c3cc(C)ccc3C)CC1)C(=O)CO2
CC(=O)N1CCOc2cc(S(=O)(=O)Nc3c(C)cccc3C(C)C)c(Cl)cc21
COc1cc(C(=O)Nc2cc(C)c(O)c(-c3nc4ccccc4s3)c2)cc(OC)c1OC
COc1ccc(CNc2oc(/C=C/c3cccc(OC)c3)nc2C#N)cc1
Cc1ccc(N2CC(C(=O)NCCS(=O)(=O)N3CCN(c4ccccc4F)CC3)CC2=O)cc1 (stereo unspecified)
COc1ccc(C(=O)Nc2cc(-c3nc4ccccc4s3)ccc2OC)cc1
Cc1ccc(NC(=O)Cc2coc3ccc(C(C)C)cc23)cc1Cl
CCOc1ccc(NC(=O)Cn2ccn(-c3ccc(F)c(F)c3)c(=O)c2=O)cc1
CCS(=O)(=O)N1CC(=O)N(c2ccc(Cl)cc2C)C(C)(C(=O)NC2CCCCC2)C1 (stereo unspecified)
COC(=O)c1ccc([C@H]2Nc3ccc(S(=O)(=O)Nc4ccc(F)cc4)cc3[C@H]3C=CC[C@H]32)cc1
COc1ccc2ncc3c(-c4ccc(C)c(C)c4)nn(CC(=O)Nc4ccccc4)c3c2c1
O=C(Cn1cc(SCc2ccccc2)c2ccccc21)N1CCCCC1
CCSc1nc2ccccc2c(OCc2cc(C(=O)OC)ccc2OC)c1C(=O)OC
CC1=C(C(=O)Nc2ccc(Cl)cc2)C(c2ccccc2)n2ncc(C(=O)Nc3ccccc3)c2N1 (stereo unspecified)
CCc1ccc(S(=O)(=O)c2nnn(-c3cccc(C)c3)c2N)cc1
COc1cc(CNC(=O)c2ccc3nc(Cc4ccccc4)oc3c2)cc(OC)c1OC
CCCCN(C)CCNC(=O)Cn1ncc2c3ccccc3n(CCC)c2c1=O
Cc1noc2ncnc(N3CCN(c4ccccc4F)CC3)c12
CCOc1ccc(-c2nnc(SCC(=O)Nc3cccc(OC)c3)nc2-c2ccc(OCC)cc2)cc1
Cc1ccc(-c2nc3scc(CCNC(=O)c4cccc(Br)c4)n3n2)cc1
Cc1ccccc1Cn1cc(NC(=O)c2cc(-c3ccc(Cl)cc3)on2)cn1
